In the OligoGym collection one finds sensor-assay potency score (higher = more potent) data, which are given here for 40 sequences.
Also: reference of the scale not given here.

In the first experiment the target is GIP. The experiment in a line: pooled miR-30 sensor sort-seq; sequence = guide strand. The settings on record: shRNA.
AAAGTCTTGTTGGTGAATCTTG: the sensor-assay potency score (higher = more potent) was -0.684.

Consider TTGTCCATGGCAATACTGTAGT, for which the sensor-assay potency score (higher = more potent) is -0.964.

On to TGATGTTGTGTTTCCAGTCATT, for which the sensor-assay potency score (higher = more potent) was -1.13.

In turn, TAGCATGAGATCCAACAGGCAG showed a sensor-assay potency score (higher = more potent) of -0.668.

Consider TTGTTGGTGAATCTTGTCCATG, for which the sensor-assay potency score (higher = more potent) is -1.48.

Another experiment concerns the target GJB7. Described as above. The settings on record: shRNA.
Consider TATTCTAAAACAACTAATGTTA, for which the sensor-assay potency score (higher = more potent) was -0.542.

Sequence TTACAGTATAGTACATAGTGAA came in with a sensor-assay potency score (higher = more potent) of -0.477.

Turning to TACAGTATAGTACATAGTGAAT, the sensor-assay potency score (higher = more potent) is -1.64.

Regarding TATTTTTGGAGACAGCACTTAA, the sensor-assay potency score (higher = more potent) was -0.911.

TCTGACTCTAGAGTGACCCTTT had a sensor-assay potency score (higher = more potent) of 0.802.

Turning to TTCAACACAATACACAAGCATG, the sensor-assay potency score (higher = more potent) was -0.84.

For the sequence TAGAGTTTCTTTCTGTGCCTTT, the sensor-assay potency score (higher = more potent) was 0.0219.

TTTGTCTTCCAACTCAGCTTAG yielded a sensor-assay potency score (higher = more potent) of -1.04.

TTGTGTGTCACAGAGTAGCTTT came in with a sensor-assay potency score (higher = more potent) of -0.222.

TAGTACACATTTTACTATCTGT registered a sensor-assay potency score (higher = more potent) of -0.554.

For TATACTAGTAAATTATAGGCGA, the sensor-assay potency score (higher = more potent) is -0.424.

The target of the next experiment is GKN1. The description is as above. The settings on record: shRNA.
TACACTGGTCGTGTAGCACGTT came in with a sensor-assay potency score (higher = more potent) of -0.157.

As to TGATATTATAGTTAGCTAGGGC, the sensor-assay potency score (higher = more potent) is -0.211.

For ATTGTTGACACTCACTGACTGC, the sensor-assay potency score (higher = more potent) is -0.392.

Take TTGTTGTCATCATTGACGTTGA: the sensor-assay potency score (higher = more potent) was -0.288.

In turn, TTCATTGTTGACACTCACTGAC registered a sensor-assay potency score (higher = more potent) of 0.268.

Sequence TTCTTTTGAAAGAGTCTGGTTG displayed a sensor-assay potency score (higher = more potent) of 0.101.

Consider TTTTCTGCACAGCATATTCAGA, for which the sensor-assay potency score (higher = more potent) is -0.973.

ATCCATAGTACACTGGTCGTGT yielded a sensor-assay potency score (higher = more potent) of 0.399.

As for TTTGTGCACAATGCATGTCTTC, the sensor-assay potency score (higher = more potent) is -0.893.

TGGTCGTGTAGCACGTTCCTGA showed a sensor-assay potency score (higher = more potent) of -0.625.

In turn, TTGTGAACTTCATCTTGTCTTC came in with a sensor-assay potency score (higher = more potent) of -0.21.

Another experiment concerns the target GKN2. Described as above. The note with it: shRNA.
TTAATTTGACTTTTGAGTGTAA had a sensor-assay potency score (higher = more potent) of 0.33.

Sequence TATTTTCTGACTGAATCTCAAA displayed a sensor-assay potency score (higher = more potent) of -1.16.

TTATAGTCAAAAATTGTGGTAG: the sensor-assay potency score (higher = more potent) was 0.587.

Sequence TGACTTTTGAGTGTAAACCAAG came in with a sensor-assay potency score (higher = more potent) of -1.39.

Take TAGAAGAGCATGATCCTGCATG: the sensor-assay potency score (higher = more potent) was -0.328.

For TTTATAGTCAAAAATTGTGGTA, the sensor-assay potency score (higher = more potent) was -0.623.

Take TGGTAGAAGAGCATGATCCTGC: the sensor-assay potency score (higher = more potent) was -0.134.

A further experiment deals with GLA. The description is as above. The note with it: shRNA.
TTTAGCAGATCTACTCCCCAGT: the sensor-assay potency score (higher = more potent) was -0.498.

For TTACTTGCTGATTCCAGCTGAG, the sensor-assay potency score (higher = more potent) worked out at 0.0513.

The sequence TAGACATGAATAAAGGAGCAGC registered a sensor-assay potency score (higher = more potent) of -0.359.

On to TGTCACAGTAACAACCATCAAA, for which the sensor-assay potency score (higher = more potent) is -0.951.

For TTATGTGACTTCTTAACCTTGA, the sensor-assay potency score (higher = more potent) is 0.747.

As for TTTATCATAGCTACAGCCCAGG, the sensor-assay potency score (higher = more potent) was -0.597.
